# Key:
# Test in all cases: thermal shift delta Tm vs DMSO control; higher = stronger stabilization (binding)
# Details in all cases: 12.5 µM; protein concentration 2 µM
# LOC_OS04G57630-cb004 = tested on: LOC_OS04G57630-cb004
# How it was run: (§1)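 Rice kinase domain constructs were expressed in E. coli, purified, and tested by differential scanning fluorimetry with compound added in DMSO. Each well of a 96-well plate held 19.5 μl of 2 μM kinase in 100 mM potassium phosphate pH 7.5, 150 mM NaCl, 10% glycerol and 5 × SYPRO Orange, and fluorescence was read from 25°C to 95°C at 0.05°C/s. The melting temperature shift is the mean of triplicates, taken against protein with DMSO alone after Boltzmann fitting.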
# LOC_OS05G07850-cb002 = tested on: LOC_OS05G07850-cb002
# How it was run: as §1
# LOC_OS05G16824-cb004 = tested on: LOC_OS05G16824-cb004
# How it was run: as §1
# LOC_OS05G28520-cb001 = tested on: LOC_OS05G28520-cb001
# How it was run: as §1
# LOC_OS05G30820-cb001 = tested on: LOC_OS05G30820-cb001
# How it was run: as §1
# LOC_OS05G43570-cb004 = tested on: LOC_OS05G43570-cb004
# How it was run: as §1
# LOC_OS06G16330-cb003 = tested on: LOC_OS06G16330-cb003
# How it was run: as §1
# LOC_OS06G22820-cb001 = tested on: T1, LOC_OS06G22820-cb001
# T1 sequence (whole entry): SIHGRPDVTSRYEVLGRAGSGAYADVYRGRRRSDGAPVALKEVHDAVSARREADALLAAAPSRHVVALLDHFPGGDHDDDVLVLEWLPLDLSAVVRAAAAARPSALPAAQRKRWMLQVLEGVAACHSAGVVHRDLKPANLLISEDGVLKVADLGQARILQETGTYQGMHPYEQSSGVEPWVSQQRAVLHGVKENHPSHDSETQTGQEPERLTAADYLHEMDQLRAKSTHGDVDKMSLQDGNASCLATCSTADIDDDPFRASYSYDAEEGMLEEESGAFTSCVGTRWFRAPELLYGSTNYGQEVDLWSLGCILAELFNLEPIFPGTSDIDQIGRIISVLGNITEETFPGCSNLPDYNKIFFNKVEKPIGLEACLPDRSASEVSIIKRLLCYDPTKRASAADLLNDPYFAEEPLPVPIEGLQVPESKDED
# How it was run: as §1
# LOC_OS07G06570-cb004 = tested on: LOC_OS07G06570-cb004
# How it was run: as §1
# LOC_OS07G07230-cb001 = tested on: LOC_OS07G07230-cb001
# How it was run: as §1
# Chain of LOC_OS06G16330-cb003 (as listed by the source): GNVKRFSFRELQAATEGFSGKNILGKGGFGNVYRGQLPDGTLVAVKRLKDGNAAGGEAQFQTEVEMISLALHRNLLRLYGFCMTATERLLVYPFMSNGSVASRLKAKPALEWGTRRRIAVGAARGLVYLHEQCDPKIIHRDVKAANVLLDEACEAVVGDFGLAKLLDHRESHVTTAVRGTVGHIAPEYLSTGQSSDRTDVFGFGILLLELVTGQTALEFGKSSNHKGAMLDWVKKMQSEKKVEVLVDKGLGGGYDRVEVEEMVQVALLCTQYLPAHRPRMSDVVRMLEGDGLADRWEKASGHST
SMILES,thermal shift delta Tm (LOC_OS04G57630-cb004),thermal shift delta Tm (LOC_OS05G07850-cb002),thermal shift delta Tm (LOC_OS05G16824-cb004),thermal shift delta Tm (LOC_OS05G28520-cb001),thermal shift delta Tm (LOC_OS05G30820-cb001),thermal shift delta Tm (LOC_OS05G43570-cb004),thermal shift delta Tm (LOC_OS06G16330-cb003),thermal shift delta Tm (LOC_OS06G22820-cb001),thermal shift delta Tm (LOC_OS07G06570-cb004),thermal shift delta Tm (LOC_OS07G07230-cb001)
C[C@@H]1COC(Nc2ccc3ncnc(Nc4ccc(OCc5nccs5)c(Cl)c4)c3c2)=N1 [Varlitinib],1.38 °C,3.96 °C,-3.4 °C,0.54 °C,0.94 °C,0.53 °C,1.46 °C,0.8 °C,0.43 °C,0.26 °C
COc1cc2nccc(Oc3ccc(NC(=O)c4cn(C(C)C)c(=O)n(-c5ccc(F)cc5)c4=O)cc3F)c2cc1OC,0.32 °C,11.1 °C,2.27 °C,0.34 °C,-0.01 °C,0.27 °C,8.48 °C,0.89 °C,1.78 °C,0.22 °C
Cn1cc(-c2ccc3ncc(Cc4ccc5ncccc5c4)n3n2)cn1,1.12 °C,5.01 °C,-1.27 °C,0.45 °C,0.48 °C,0.16 °C,2.64 °C,0.5 °C,0.78 °C,0.13 °C
